In all, about 16,000 sequences were measured (“rpm ratio (pull-down/input)”: median about 0.5, highest 2% from about 5.5 on). This is one part of a sample in which the highest values are shown more often than they occur.

32 sequences from PMC12820563, “FoxP3 forms a head-to-head dimer in vivo and stabilizes its multimerization on adjacent microsatellites” can be followed below.

For this test, the target named is T1, MBP-FoxP3dN (Mus musculus, UniProt Q99JB6 188-423).
T1 sequence: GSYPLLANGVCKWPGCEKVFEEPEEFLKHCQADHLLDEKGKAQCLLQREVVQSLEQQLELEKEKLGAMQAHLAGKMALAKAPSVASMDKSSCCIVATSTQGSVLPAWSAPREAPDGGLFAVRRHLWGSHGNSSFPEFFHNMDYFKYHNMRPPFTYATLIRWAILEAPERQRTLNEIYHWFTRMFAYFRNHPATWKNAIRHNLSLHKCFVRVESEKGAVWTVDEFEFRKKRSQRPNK
The test can be described thus: PD-seq (MBP pull-down with sequencing); 20 mM Tris-HCl pH 7.5, 100 mM NaCl, 1.5 mM MgCl2, 0.4 uM protein, 0.1 uM dsDNA library, 30 min, room temperature, amylose pull-down; high values mean tight binding. The following applies: protein: recombinant; tags: His6-MBP; chain copies: 2; dsDNA, one strand shown. In short, it runs like this:
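E. coli-expressed mouse FoxP3 or FoxP1 fragment, N-terminus removed and tagged with His6-MBP, was used at 0.4 µM against 0.1 µM of a Klenow-filled degenerate double-stranded DNA library. After 30 min at room temperature in Tris pH 7.5 buffer with NaCl and MgCl2, complexes were pulled down on amylose resin and washed three times. Binding is pull-down over input reads-per-million enrichment from pooled replicates of the proteinase K-released, PCR-barcoded, Illumina-sequenced DNA.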
Turning to “GATGATTGTTCTCCCAGCTGATGAATTTCGCCATTCGAGTAAACAAATTTTCCTAATCTTTCTGTTCAAGCGCCATCTAC”, the binding signal was 5.04 RPM ratio (pull-down/input).
For “GATGATTGTTCTCCCAGCTGATGAATTTATGATGTCGAGTAAACAAATTTTCCTAATCTTTCTGTTCAAGCGCCATCTAC” the value was 3.91 RPM ratio (pull-down/input); for “GATGATTGTTCTCCCAGCTGATGAATTAGTTTGTTCGAGTAAACAAATTTTCCTAATCTTTCTGTTCAAGCGCCATCTAC”, 6.22 RPM ratio (pull-down/input); for “GATGATTGTTCTCCCAGCTGATGAATTGTATCGGTCGAGTAAACAAATTTTCCTAATCTTTCTGTTCAAGCGCCATCTAC”, 0.882 RPM ratio (pull-down/input).
For “GATGATTGTTCTCCCAGCTGATGAATTCAGCAGCTCGAGTAAACAAATTTTCCTAATCTTTCTGTTCAAGCGCCATCTAC” the value was 0.994 RPM ratio (pull-down/input).
The figure for “GATGATTGTTCTCCCAGCTGATGAATTAACGCATTCGAGTAAACAAATTTTCCTAATCTTTCTGTTCAAGCGCCATCTAC” is 6.02 RPM ratio (pull-down/input); for “GATGATTGTTCTCCCAGCTGATGAATTTGTTGGGTCGAGTAAACAAATTTTCCTAATCTTTCTGTTCAAGCGCCATCTAC” it is 7.61 RPM ratio (pull-down/input); for “GATGATTGTTCTCCCAGCTGATGAATTTTCTGTTTCGAGTAAACAAATTTTCCTAATCTTTCTGTTCAAGCGCCATCTAC” it is 0.343 RPM ratio (pull-down/input).
Turning to “GATGATTGTTCTCCCAGCTGATGAATTCGATGCATCGAGTAAACAAATTTTCCTAATCTTTCTGTTCAAGCGCCATCTAC”, the binding signal is 1.84 RPM ratio (pull-down/input).
Turning to “GATGATTGTTCTCCCAGCTGATGAATTTAATCAATCGAGTAAACAAATTTTCCTAATCTTTCTGTTCAAGCGCCATCTAC”, the binding signal is 0.269 RPM ratio (pull-down/input).
The figure for “GATGATTGTTCTCCCAGCTGATGAATTTTTGTCATCGAGTAAACAAATTTTCCTAATCTTTCTGTTCAAGCGCCATCTAC” is 0.666 RPM ratio (pull-down/input); for “GATGATTGTTCTCCCAGCTGATGAATTCTGGCCATCGAGTAAACAAATTTTCCTAATCTTTCTGTTCAAGCGCCATCTAC” it is 1.12 RPM ratio (pull-down/input); for “GATGATTGTTCTCCCAGCTGATGAATTTGCGCCTTCGAGTAAACAAATTTTCCTAATCTTTCTGTTCAAGCGCCATCTAC” it is 3.88 RPM ratio (pull-down/input).
Consider “GATGATTGTTCTCCCAGCTGATGAATTGTCGTAGTCGAGTAAACAAATTTTCCTAATCTTTCTGTTCAAGCGCCATCTAC”, for which the binding signal was 0.56 RPM ratio (pull-down/input).
For “GATGATTGTTCTCCCAGCTGATGAATTGTTTTAGTCGAGTAAACAAATTTTCCTAATCTTTCTGTTCAAGCGCCATCTAC” the value was 1.21 RPM ratio (pull-down/input).
With “GATGATTGTTCTCCCAGCTGATGAATTTGTTAGTTCGAGTAAACAAATTTTCCTAATCTTTCTGTTCAAGCGCCATCTAC”, the binding signal was 7.44 RPM ratio (pull-down/input).
For “GATGATTGTTCTCCCAGCTGATGAATTCTTTGGCTCGAGTAAACAAATTTTCCTAATCTTTCTGTTCAAGCGCCATCTAC” the value was 0.217 RPM ratio (pull-down/input); for “GATGATTGTTCTCCCAGCTGATGAATTGCCACACTCGAGTAAACAAATTTTCCTAATCTTTCTGTTCAAGCGCCATCTAC”, 1.52 RPM ratio (pull-down/input); for “GATGATTGTTCTCCCAGCTGATGAATTTGTAATGTCGAGTAAACAAATTTTCCTAATCTTTCTGTTCAAGCGCCATCTAC”, 3.87 RPM ratio (pull-down/input).
The figure for “GATGATTGTTCTCCCAGCTGATGAATTCTCGCATTCGAGTAAACAAATTTTCCTAATCTTTCTGTTCAAGCGCCATCTAC” is 5.82 RPM ratio (pull-down/input); for “GATGATTGTTCTCCCAGCTGATGAATTTTTTCAATCGAGTAAACAAATTTTCCTAATCTTTCTGTTCAAGCGCCATCTAC” it is 0.247 RPM ratio (pull-down/input); for “GATGATTGTTCTCCCAGCTGATGAATTGTGCCTCTCGAGTAAACAAATTTTCCTAATCTTTCTGTTCAAGCGCCATCTAC” it is 6.79 RPM ratio (pull-down/input).
For “GATGATTGTTCTCCCAGCTGATGAATTTGTGTTGTCGAGTAAACAAATTTTCCTAATCTTTCTGTTCAAGCGCCATCTAC” the value was 6.27 RPM ratio (pull-down/input).
For “GATGATTGTTCTCCCAGCTGATGAATTTCTGTGATCGAGTAAACAAATTTTCCTAATCTTTCTGTTCAAGCGCCATCTAC”, the binding signal is 0.408 RPM ratio (pull-down/input).
The figure for “GATGATTGTTCTCCCAGCTGATGAATTAGCTCGCTCGAGTAAACAAATTTTCCTAATCTTTCTGTTCAAGCGCCATCTAC” is 0.272 RPM ratio (pull-down/input); for “GATGATTGTTCTCCCAGCTGATGAATTGATTTGATCGAGTAAACAAATTTTCCTAATCTTTCTGTTCAAGCGCCATCTAC” it is 0.64 RPM ratio (pull-down/input); for “GATGATTGTTCTCCCAGCTGATGAATTATCGGTCTCGAGTAAACAAATTTTCCTAATCTTTCTGTTCAAGCGCCATCTAC” it is 0.382 RPM ratio (pull-down/input).
Regarding “GATGATTGTTCTCCCAGCTGATGAATTATTTCTGTCGAGTAAACAAATTTTCCTAATCTTTCTGTTCAAGCGCCATCTAC”, the binding signal is 0.335 RPM ratio (pull-down/input).
For “GATGATTGTTCTCCCAGCTGATGAATTATTTTGGTCGAGTAAACAAATTTTCCTAATCTTTCTGTTCAAGCGCCATCTAC” the value was 0.995 RPM ratio (pull-down/input).
Consider “GATGATTGTTCTCCCAGCTGATGAATTGGCTGAATCGAGTAAACAAATTTTCCTAATCTTTCTGTTCAAGCGCCATCTAC”, for which the binding signal was 0.239 RPM ratio (pull-down/input).
For “GATGATTGTTCTCCCAGCTGATGAATTATTCGCATCGAGTAAACAAATTTTCCTAATCTTTCTGTTCAAGCGCCATCTAC” the value was 1.12 RPM ratio (pull-down/input); for “GATGATTGTTCTCCCAGCTGATGAATTCTTTACTTCGAGTAAACAAATTTTCCTAATCTTTCTGTTCAAGCGCCATCTAC”, 0.373 RPM ratio (pull-down/input).
